# The panel holds about 79,000 compounds, 15% with a hit somewhere; the sample as a whole holds those more often. Active and inactive are the calls of the source. Cut-off read from the data, not from the text of the source: active = growth inhibition above about 70%; inactive = the rest.
# Tests used:
# [1] = NCI Yeast Anticancer Drug Screen. Data for the rad50 strain (AID 155);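 note: 0% = growth of vehicle-only cultures of the same strain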; conditions: S. cerevisiae rad50 strain growth inhibition; at 50.0 µM; hits give high values
# Procedure, shortened: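 Vehicle-treated cultures provide the reference for the growth inhibition reported for compound-exposed, repair-deficient yeast.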
# [2] = NCI Yeast Anticancer Drug Screen. Data for the mec2-1 strain (AID 157); conditions: S. cerevisiae mec2-1 strain, at 50.0 µM, hits give high values
# Procedure, shortened: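 Using mec2-1 yeast: add compound, measure growth, express inhibition versus vehicle-treated cultures.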
# [3] = NCI Yeast Anticancer Drug Screen. Data for the sgs1 mgt1 strain (AID 161);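 note: 0% = growth of cultures given vehicle only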; conditions: S. cerevisiae sgs1 mgt1 strain, at 50.0 µM, hits give high values
# Procedure, shortened: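 Compounds are added to genetically altered yeast, and growth is compared with cultures given vehicle alone to give percent inhibition.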
# [4] = NCI Yeast Anticancer Drug Screen. Data for the cln2 rad14 strain (AID 165);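 note: 0% = growth equal to vehicle treated cultures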; conditions: S. cerevisiae cln2 rad14 strain, at 50.0 µM, hits give high values
# Procedure, shortened: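 Yeast strain cln2 rad14, bearing defects in cell cycle control and DNA repair, serves as the test system; values reflect growth inhibition compared with vehicle.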
# [5] = NCI Yeast Anticancer Drug Screen. Data for the bub3 strain (AID 167); conditions: S. cerevisiae bub3 mutant strain, at 50.0 µM, hits give high values
# Procedure, shortened: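 Mutant yeast screening strain plus compound; vehicle-treated cultures serve as the 0% inhibition reference.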
# [6] = NCI Yeast Anticancer Drug Screen. Data for the mlh1 rad18 strain (AID 175); conditions: S. cerevisiae mlh1 rad18 strain growth inhibition; at 50.0 µM; hits give high values
# Procedure, shortened: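 Steps: expose repair-defective yeast to compound; measure growth; express inhibition against vehicle-treated controls.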
SMILES,growth inhibition [1],growth inhibition [2],growth inhibition [3],growth inhibition [4],growth inhibition [5],growth inhibition [6]
Cc1ccc(S(=O)(=O)c2ccccc2C)s1,-9% (inactive),-32.5% (inactive),-16.4% (inactive),11.5% (inactive),-14.6% (inactive),-12.1% (inactive)
CCN(CC)CC(C)(C)C(=O)/C=C/c1ccc(OC)cc1,-3.7% (inactive),-8.2% (inactive),7.35% (inactive),-5.5% (inactive),0.05% (inactive),-7.3% (inactive)
CCCCNCC#N,20.4% (inactive),-10.7% (inactive),-0.85% (inactive),7.4% (inactive),5.15% (inactive),3.95% (inactive)
COc1ccc2c(c1)CCCN2C(N)=Nc1ccc([N+](=O)[O-])cc1,-4.2% (inactive),-4.4% (inactive),-1.45% (inactive),-55.8% (inactive),-1.95% (inactive),-7.7% (inactive)
Cc1ccc2nc(N=C(N)N)[nH]c2c1,-16.5% (inactive),-33.1% (inactive),2.75% (inactive),1.1% (inactive),-14.3% (inactive),-12.6% (inactive)
Cc1ccc(N=Nc2ccc(C)cc2NC(=O)CCl)cc1,-17.7% (inactive),-15.8% (inactive),-21.9% (inactive),-21.9% (inactive),3.2% (inactive),-15.2% (inactive)
CCN(Cc1cccc(S(=O)(=O)O)c1)c1ccc(C(=C2C=CC(=[N+](C)C)C=C2)c2ccc(N(C)C)cc2)c(S(=O)(=O)O)c1,8.35% (inactive),54.8% (inactive),28.1% (inactive),-8.55% (inactive),11.9% (inactive),26.4% (inactive)
CCCCC1NNC(CCCC)NN1 (configuration not stated),2.8% (inactive),-15.2% (inactive),-18.8% (inactive),-25.8% (inactive),-6.3% (inactive),-1.4% (inactive)
COc1cc(/C=C/C(=O)OCC23CC[C@@]4(C(=O)O)CCC(C)[C@H](C)C4C2=CCC2[C@@]4(C)CC[C@H](O)C(C)(C)C4CC[C@]23C)ccc1O (some centres not stated),20.2% (inactive),9.95% (inactive),26.6% (inactive),4.85% (inactive),-1.6% (inactive),6.9% (inactive)
c1csc(-c2nn3c(C45CC6CC(CC(C6)C4)C5)nnc3s2)c1,10.9% (inactive),-15.3% (inactive),-20.1% (inactive),-11.3% (inactive),2.3% (inactive),-12.8% (inactive)
O=C(NCCCCCCNC(=O)Oc1ccccc1F)Oc1ccccc1F,-13.6% (inactive),-14.5% (inactive),-6.5% (inactive),-0.05% (inactive),6.4% (inactive),-20.9% (inactive)
Cc1cccc(N2CC3CC4C=CC3(C2)O4)c1 (configuration not stated),13.7% (inactive),7.65% (inactive),4.45% (inactive),-15.2% (inactive),22.1% (inactive),13.1% (inactive)
COc1ccc(C(C#N)NNC(=O)c2ccccc2O)cc1OC (configuration not stated),14.9% (inactive),0.85% (inactive),6.6% (inactive),4.2% (inactive),35.2% (inactive),-18.9% (inactive)
[O-]c1n[n+](Cc2ccc(Br)cc2)no1,6.95% (inactive),15.2% (inactive),-4% (inactive),1.2% (inactive),18.4% (inactive),28.3% (inactive)
Cc1ccc(N)c(C(O)(C(F)(F)F)C(F)(F)F)c1,-5.7% (inactive),1.5% (inactive),12.5% (inactive),15.6% (inactive),16.6% (inactive),16.6% (inactive)
CCCCCCCCOC1OC(COC(C)=O)C(OC(C)=O)C(OC(C)=O)C1OC(C)=O (configuration not stated),-3% (inactive),3.75% (inactive),-4.45% (inactive),6.75% (inactive),-35.5% (inactive),-6.95% (inactive)
O=C1Oc2ccccc2C(=O)C1=Ic1ccccc1,31.3% (inactive),52.9% (inactive),73.6% (active),51.3% (inactive),38% (inactive),56% (inactive)
O=c1cnn2c(n1)sc1ccc3ccccc3c12,-11.8% (inactive),-0.9% (inactive),-15.4% (inactive),0.65% (inactive),26.5% (inactive),40.4% (inactive)
O=C(Nc1ccc(N=Nc2ccccc2)cc1)c1ccc(Cl)cc1,-11.1% (inactive),2.3% (inactive),12.1% (inactive),-60.1% (inactive),2.35% (inactive),-7.95% (inactive)

SMILES,growth inhibition [1],growth inhibition [2],growth inhibition [3],growth inhibition [4],growth inhibition [5],growth inhibition [6]
CN(C)CC1CCCC(CN(C)C)C1=NOC(=O)c1ccccc1 (configuration not stated),-8.15% (inactive),-33.8% (inactive),-2.3% (inactive),-21.4% (inactive),8.05% (inactive),-27.8% (inactive)
COC1=C(NCC(C)C)C(=O)C(OC)=C(NCC(C)C)C1=O,-3.05% (inactive),8.75% (inactive),1.7% (inactive),-57.7% (inactive),3.25% (inactive),-12.1% (inactive)
Nn1c(=O)[nH]c2ncn(Cc3ccccc3)c2c1=O,4.3% (inactive),-21.9% (inactive),9.2% (inactive),16.9% (inactive),-3% (inactive),3.35% (inactive)
N#C/C(=C\c1ccc(Cl)cc1)c1nc2ccccc2c(=O)[nH]1,12.2% (inactive),17.9% (inactive),-14.5% (inactive),5.7% (inactive),1.8% (inactive),-53.2% (inactive)
COc1ccc(N=Cc2c(O)ccc3ccccc23)cc1,12% (inactive),48% (inactive),43.1% (inactive),0.95% (inactive),32% (inactive),63% (inactive)
C/C(=N\NS(=O)(=O)c1ccccc1)c1ccccc1,5.95% (inactive),3.4% (inactive),3.5% (inactive),28.6% (inactive),1.1% (inactive),20.5% (inactive)
O=C1OC(c2cccc(C(F)(F)F)c2)c2ccc3ccccc3c21 (configuration not stated),14.3% (inactive),-0.45% (inactive),10.7% (inactive),18.1% (inactive),10.8% (inactive),22.8% (inactive)
Cn1c(=O)c(Br)cc2ccccc21,10.2% (inactive),13.9% (inactive),21.3% (inactive),8.45% (inactive),9.1% (inactive),33.5% (inactive)
CC1(C)COCOC1c1ccccc1 (configuration not stated),-6.2% (inactive),11.3% (inactive),-21.4% (inactive),-11.8% (inactive),-1% (inactive),6.4% (inactive)
Cc1cc(C)cc(C(=O)OC2CCCC2)c1,1.2% (inactive),0.35% (inactive),-3.85% (inactive),4.5% (inactive),-5.2% (inactive),22.9% (inactive)
Cc1cc(=O)oc2cc(NC(=O)C(CCCN=C(N)N)NC(=O)OCc3ccccc3)ccc12 (configuration not stated),26.5% (inactive),-17.4% (inactive),23.1% (inactive),-2.95% (inactive),-4.1% (inactive),7.1% (inactive)
O=c1oc2ccccc2cc1F,16.4% (inactive),7.2% (inactive),-9.75% (inactive),5.3% (inactive),16.9% (inactive),21.4% (inactive)
CCOC(=O)C(Cc1cccc2ccccc12)(NC(C)=O)C(=O)OCC,-7.5% (inactive),-4.55% (inactive),-5.95% (inactive),-31.9% (inactive),16.5% (inactive),-14.8% (inactive)
COC(=O)CCCC(=O)O,4.4% (inactive),-5.2% (inactive),-2.6% (inactive),-15.4% (inactive),2.9% (inactive),8.25% (inactive)
CCC(=O)OC1C(OC2C(C)C(OC3CC(C)(OC)C(O)C(C)O3)C(C)C(=O)OC(CC)C(C)(O)C(O)C(C)C(=O)C(C)CC2(C)O)OC(C)CC1N(C)C (configuration not stated),-18.1% (inactive),-28.1% (inactive),-31.2% (inactive),5.7% (inactive),-3% (inactive),-76.8% (inactive)
CCOP(=O)(OCC)C1(O)CC(n2cc(C)c(=O)[nH]c2=O)OC1CO (configuration not stated),7.3% (inactive),59.1% (inactive),-15.2% (inactive),27.1% (inactive),-5.05% (inactive),-37.7% (inactive)
COC(=O)C1(C2CCc3cc(OC)ccc3C2=O)NC(=S)NC(=O)C1C#N (configuration not stated),-2.8% (inactive),-4.45% (inactive),-18.2% (inactive),-4.05% (inactive),-21.1% (inactive),-6.65% (inactive)
Cc1cc2c3c(nc2c2cc[nH]c(C)c12)CCCC3,88.2% (active),92% (active),92% (active),91.7% (active),90.8% (active),91% (active)

# Reference: PubChem BioAssay (NCI)
